Calls of active or inactive are those of the source. The calls were made as follows: active = hit-call score of the fitted dose curve at least 0.9, where 1 is the maximum; inactive = score below 0.9.
What was measured:
Settings in all cases: mRNA level, 48 h; actives raise or lower the signal
Caspase-3 (Homo sapiens) = Caspase-3 (Homo sapiens) (UniProt P42574); assay: LTEA_HepaRG_CASP3: Life Technologies and Expression Analysis (LTEA) Assay for cysteine-aspartic acid protease (CASP3) using HepaRG (AID 2283477)
Procedure, shortened: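 HepaRG, 48 h exposure, 8 conc. (top 100 uM, half-log steps, duplicate), 0.5% DMSO vehicle; qRT-PCR of CASP3 transcript, housekeeping-normalised (ACTB/GAPDH/POLR2A); bidirectional curve fit vs DMSO baseline.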

[1] = read-out: Cytochrome P450 (CYP24A1), CYP24A1 (gene 1591); assay: LTEA_HepaRG_CYP24A1: Life Technologies and Expression Analysis (LTEA) Assay for Cytochrome P450 (CYP24A1) using HepaRG (AID 2283478)
Procedure, shortened: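 qRT-PCR read-out: CYP24A1 transcript levels normalized to three housekeeping genes, bidirectional curve fits against 0.5% DMSO baseline. Human HepaRG cells treated 48 h with chemicals at eight concentrations from 100 uM in half-log steps.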

[2] = read-out: Cytochrome P450 (CYP1A2), CYP1A2 (gene 1544); assay: LTEA_HepaRG_CYP1A2: Life Technologies and Expression Analysis (LTEA) Assay for Cytochrome P450 (CYP1A2) using HepaRG (AID 2283479)
Procedure, shortened: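 HepaRG, 48 h exposure, top 100 uM, half-log 8-pt, 0.5% DMSO vehicle, duplicates. Readout: TaqMan qRT-PCR of CYP1A2 mRNA, housekeeping-normalized (ACTB/GAPDH/POLR2A). Gain/loss fit relative to DMSO baseline.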

[3] = read-out: Cytochrome P450 (CYP2B6), CYP2B6 (gene 1555); assay: LTEA_HepaRG_CYP2B6: Life Technologies and Expression Analysis (LTEA) Assay for Cytochrome P450 (CYP2B6) using HepaRG (AID 2283481)
Procedure, shortened: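 Read-out is CYP2B6 mRNA by TaqMan qRT-PCR, normalized to three housekeeping genes and fitted bidirectionally against 0.5% DMSO baseline. Human HepaRG cells received test chemicals for 48 h, top concentration 100 uM, half-log dilutions.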

[4] = read-out: Cytochrome P450 2C19 (Homo sapiens) (UniProt P33261); assay: LTEA_HepaRG_CYP2C19: Life Technologies and Expression Analysis (LTEA) Assay for CYP2C19 using HepaRG (AID 2283482)
Procedure, shortened: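 HepaRG, 48 h chemical exposure, 8-pt half-log series from 100 uM in 0.5% DMSO, duplicates. Readout: CYP2C19 mRNA by TaqMan qRT-PCR, housekeeping-normalized. Bidirectional fit vs DMSO baseline; phenobarbital 1mM as induction control.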

CYP2C8 (gene 1558) = assay: LTEA_HepaRG_CYP2C8: Life Technologies and Expression Analysis (LTEA) Assay for CYP2C8 using HepaRG (AID 2283483)
Procedure, shortened: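 Differentiated human HepaRG cells were exposed for 48 h in serum-free induction medium to eight half-log concentrations up to 100 uM in 0.5% DMSO, in duplicate. CYP2C8 mRNA was measured by TaqMan qRT-PCR, normalized to ACTB, GAPDH and POLR2A, and fitted bidirectionally against DMSO.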

CYP2C9 (gene 1559) = assay: LTEA_HepaRG_CYP2C9: Life Technologies and Expression Analysis (LTEA) Assay for CYP2C9 using HepaRG (AID 2283484)
Procedure, shortened: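 Differentiated human HepaRG cells were exposed 48 h in serum-free induction medium to eight half-log concentrations up to 100 uM in 0.5% DMSO. CYP2C9 mRNA was measured by qRT-PCR, normalized to ACTB, GAPDH and POLR2A, and fitted bidirectionally against DMSO.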

CYP2E1 (gene 1571) = assay: LTEA_HepaRG_CYP2E1: Life Technologies and Expression Analysis (LTEA) Assay for CYP2E1 using HepaRG (AID 2283485)
Procedure, shortened: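 Differentiated HepaRG cells were treated in duplicate for 48 h with chemicals in 0.5% DMSO, from 100 uM downward in half-log dilutions. RNA was then analysed by qRT-PCR for CYP2E1 induction or loss.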

CYP4A11 (gene 1579) = assay: LTEA_HepaRG_CYP4A11: Life Technologies and Expression Analysis (LTEA) Assay for CYP4A11 using HepaRG (AID 2283486)
Procedure, shortened: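 CYP4A11 transcript levels were quantified by TaqMan qRT-PCR after HepaRG human liver cells were treated for 48 hours with test chemicals (top 100 uM, half-log dilutions, 0.5% DMSO). Gain or loss of signal was fitted relative to DMSO.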

[5] = read-out: Cytochrome P450 3A4 (Homo sapiens) (UniProt P08684); assay: LTEA_HepaRG_CYP3A4: Life Technologies and Expression Analysis (LTEA) Assay for CYP3A4 using HepaRG (AID 2283487)
Procedure, shortened: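 Differentiated HepaRG cells, plated 48 h, then dosed 48 h in serum-free induction medium with 0.5% DMSO, 8 half-log concentrations up to 100 uM, duplicate. CYP3A4 mRNA by qRT-PCR, normalized to ACTB/GAPDH/POLR2A; bidirectional fit versus DMSO.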

[6] = read-out: DNA damage-inducible transcript 3 (DDIT3), DDIT3 (gene 1649); assay: LTEA_HepaRG_DDIT3: Life Technologies and Expression Analysis (LTEA) Assay for DNA damage-inducible transcript 3 (DDIT3) using HepaRG (AID 2283488)
Procedure, shortened: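 Changes in DDIT3 transcript, in either direction relative to 0.5% DMSO vehicle, were quantified by TaqMan qRT-PCR after 48 h chemical exposure of HepaRG cells at 8 concentrations, maximum 100 uM.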

[7] = read-out: Pro-epidermal growth factor (Homo sapiens) (UniProt P01133); assay: LTEA_HepaRG_EGF: Life Technologies and Expression Analysis (LTEA) Assay for Epidermal growth factor (EGF) using HepaRG (AID 2283489)
Procedure, shortened: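 qRT-PCR readout of EGF transcript after 48 h chemical exposure of HepaRG cells; eight concentrations from 100 uM down in half-log steps, duplicate wells, 0.5% DMSO vehicle. Bidirectional curve fitting against DMSO baseline.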

[8] = read-out: Early growth response protein 1 (EGR1) transcription factor, EGR1 (gene 1958); assay: LTEA_HepaRG_EGR1: Life Technologies and Expression Analysis (LTEA) Assay for Early growth response protein 1 (EGR1) transcription factor using HepaRG (AID 2283490)
Procedure, shortened: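 Differentiated human HepaRG cells in serum-free induction medium were exposed in duplicate for 48 h to eight concentrations (top 100 uM, half-log steps) in 0.5% DMSO. EGR1 mRNA was quantified by qRT-PCR, normalized to ACTB, GAPDH and POLR2A, and fitted bidirectionally versus DMSO.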

[9] = read-out: Ezrin (EZR), EZR (gene 7430); assay: LTEA_HepaRG_EZR: Life Technologies and Expression Analysis (LTEA) Assay for Ezrin (EZR) using HepaRG (AID 2283491)
Procedure, shortened: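 EZR transcript levels came from Fluidigm qRT-PCR and were normalized to three housekeeping genes after 48 h chemical exposure of HepaRG cells. Dosing used an 8-point half-log series with a 100 uM top concentration in 0.5% DMSO, tested in duplicate; both directions were fitted versus vehicle.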

[10] = read-out: Cytochrome P450 3A7 (Homo sapiens) (UniProt P24462); assay: LTEA_HepaRG_CYP3A7: Life Technologies and Expression Analysis (LTEA) Assay for CYP3A7 using HepaRG (AID 2283492)
Procedure, shortened: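 CYP3A7 transcript levels were read by TaqMan qRT-PCR on Fluidigm arrays after 48 h chemical exposure of human HepaRG cells, with housekeeping-gene normalisation. Eight half-log concentrations up to 100 uM in 0.5% DMSO were tested in duplicate.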

CYP3A5 (gene 1577) = assay: LTEA_HepaRG_CYP3A5: Life Technologies and Expression Analysis (LTEA) Assay for CYP3A5 using HepaRG (AID 2283493)
Procedure, shortened: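 mRNA induction or loss of CYP3A5 assessed in HepaRG after 48 h dosing, 100 uM top concentration, duplicate wells; TaqMan qRT-PCR with ACTB, GAPDH, POLR2A normalization; 0.5% DMSO as negative control.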

[11] = read-out: Fatty Acid-Binding Protein 1 (FABP1), FABP1 (gene 2168); assay: LTEA_HepaRG_FABP1: Life Technologies and Expression Analysis (LTEA) Assay for Fatty Acid-Binding Protein 1 (FABP1) using HepaRG (AID 2283494)
Procedure, shortened: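 Differentiated human HepaRG cells were exposed in duplicate for 48 h in serum-free induction medium to 8-point half-log concentration series topping at 100 uM in 0.5% DMSO. FABP1 mRNA measured by TaqMan qRT-PCR, normalized to ACTB/GAPDH/POLR2A; bidirectional fit versus DMSO.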

[12] = read-out: Cytochrome P450 7A1 (Homo sapiens) (UniProt P22680); assay: LTEA_HepaRG_CYP7A1: Life Technologies and Expression Analysis (LTEA) Assay for Cytochrome P450 7A1 (CYP7A1) using HepaRG (AID 2283496)
Procedure, shortened: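 Gene expression endpoint in human HepaRG liver cells treated for 48 h with test chemicals (up to 100 uM, 0.5% DMSO). Values come from bidirectional concentration-response fitting versus DMSO.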

[13] = read-out: Cytochrome P450 4A22 (Homo sapiens) (UniProt Q5TCH4); assay: LTEA_HepaRG_CYP4A22: Life Technologies and Expression Analysis (LTEA) Assay for Cytochrome P450 4A22 (CYP4A22) using HepaRG (AID 2283495)
Procedure, shortened: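 HepaRG, 48 h post-plating -> serum-free induction medium; dosed 48 h, duplicate, 8 conc. (100 uM top, half-log), 0.5% DMSO. Readout: CYP4A22 mRNA by qRT-PCR, ACTB/GAPDH/POLR2A normalization; gain/loss fit relative to DMSO.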

[14] = read-out: cysteine-aspartic acid protease (CASP8), CASP8 (gene 841); assay: LTEA_HepaRG_CASP8: Life Technologies and Expression Analysis (LTEA) Assay for cysteine-aspartic acid protease (CASP8) using HepaRG (AID 2283480)
Procedure, shortened: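 Differentiated human HepaRG cells, plated 48 h then switched to serum-free induction medium, were exposed in duplicate for 48 h to 8 half-log concentrations up to 100 uM in 0.5% DMSO. CASP8 mRNA was quantified by qRT-PCR, normalized to ACTB/GAPDH/POLR2A.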

Measured: AC50

Sequence of Cytochrome P450 2C19 (Homo sapiens) (P33261 whole entry, looked up): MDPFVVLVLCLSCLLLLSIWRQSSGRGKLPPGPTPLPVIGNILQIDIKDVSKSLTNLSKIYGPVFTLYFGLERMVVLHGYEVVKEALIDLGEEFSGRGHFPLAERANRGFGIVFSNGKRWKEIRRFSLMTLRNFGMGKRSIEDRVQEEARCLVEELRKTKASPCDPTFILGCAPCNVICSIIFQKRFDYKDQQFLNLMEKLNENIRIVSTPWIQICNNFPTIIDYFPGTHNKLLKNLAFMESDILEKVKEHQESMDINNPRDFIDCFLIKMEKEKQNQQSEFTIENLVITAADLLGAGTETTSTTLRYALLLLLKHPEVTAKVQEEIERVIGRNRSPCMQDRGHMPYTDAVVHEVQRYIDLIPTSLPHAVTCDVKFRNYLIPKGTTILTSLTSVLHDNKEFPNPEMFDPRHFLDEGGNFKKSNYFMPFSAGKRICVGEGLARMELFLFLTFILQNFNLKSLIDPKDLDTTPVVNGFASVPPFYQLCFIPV
Sequence of Cytochrome P450 3A4 (Homo sapiens) (P08684 whole entry, looked up): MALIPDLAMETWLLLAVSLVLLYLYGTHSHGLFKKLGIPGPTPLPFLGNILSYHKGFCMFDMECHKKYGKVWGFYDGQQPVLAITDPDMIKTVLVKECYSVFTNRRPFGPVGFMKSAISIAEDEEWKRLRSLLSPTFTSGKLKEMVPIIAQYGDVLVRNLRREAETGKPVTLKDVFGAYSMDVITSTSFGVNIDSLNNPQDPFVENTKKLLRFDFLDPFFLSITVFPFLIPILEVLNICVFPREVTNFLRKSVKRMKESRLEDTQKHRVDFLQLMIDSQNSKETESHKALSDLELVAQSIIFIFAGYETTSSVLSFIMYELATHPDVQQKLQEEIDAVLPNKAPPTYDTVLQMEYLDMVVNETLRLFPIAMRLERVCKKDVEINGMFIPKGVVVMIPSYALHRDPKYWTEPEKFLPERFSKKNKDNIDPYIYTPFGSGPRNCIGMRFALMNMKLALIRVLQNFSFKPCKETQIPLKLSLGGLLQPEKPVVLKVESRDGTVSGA
Sequence of Cytochrome P450 3A7 (Homo sapiens) (P24462 whole entry, looked up): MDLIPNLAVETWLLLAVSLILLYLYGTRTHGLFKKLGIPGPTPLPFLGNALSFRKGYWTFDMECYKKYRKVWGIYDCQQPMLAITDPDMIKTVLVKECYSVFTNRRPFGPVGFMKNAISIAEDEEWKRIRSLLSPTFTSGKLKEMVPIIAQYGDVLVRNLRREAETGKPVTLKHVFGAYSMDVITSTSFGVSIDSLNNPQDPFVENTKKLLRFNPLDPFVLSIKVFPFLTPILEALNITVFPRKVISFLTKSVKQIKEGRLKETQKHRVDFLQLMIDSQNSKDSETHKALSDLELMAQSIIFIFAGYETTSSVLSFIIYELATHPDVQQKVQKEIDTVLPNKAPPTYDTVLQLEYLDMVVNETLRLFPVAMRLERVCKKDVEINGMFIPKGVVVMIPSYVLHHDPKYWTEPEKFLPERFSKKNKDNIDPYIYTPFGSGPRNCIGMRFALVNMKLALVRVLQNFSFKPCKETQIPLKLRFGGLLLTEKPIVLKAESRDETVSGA
Sequence of Caspase-3 (Homo sapiens) (P42574 whole entry, looked up): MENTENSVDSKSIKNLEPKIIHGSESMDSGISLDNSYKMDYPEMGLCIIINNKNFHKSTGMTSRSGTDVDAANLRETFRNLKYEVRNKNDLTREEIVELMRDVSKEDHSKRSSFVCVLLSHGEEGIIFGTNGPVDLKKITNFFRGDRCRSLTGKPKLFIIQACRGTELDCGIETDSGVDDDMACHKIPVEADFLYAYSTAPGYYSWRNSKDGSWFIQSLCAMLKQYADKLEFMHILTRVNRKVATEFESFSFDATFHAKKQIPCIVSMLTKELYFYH

Cn1c(=O)cc(Oc2ccc(F)cc2F)c2cnc(NCC(C)(C)O)nc21
active: [2] 16 µM | [3] 6.6 µM | [4] 14.6 µM | CYP2E1 (gene 1571) 50 µM | CYP4A11 (gene 1579) 50 µM | [5] 50 µM | [10] 28.9 µM | CYP3A5 (gene 1577) 50 µM
not listed: [13] | [14]
inactive: all other assays above

CC[C@H](C)C(=O)O[C@H]1C[C@@H](C)C=C2C=C[C@H](C)[C@H](CC[C@@H]3C[C@@H](O)CC(=O)O3)[C@H]21
active: [2] 6.18 µM | CYP2E1 (gene 1571) 29.8 µM | [11] 13.2 µM
not listed: [4] | CYP2C9 (gene 1559) | [5] | [10] | CYP3A5 (gene 1577) | [14]
inactive: all other assays above

COc1ccc2sc(C(=O)Nc3nnn[nH]3)c(OC(C)C)c2c1
active: [2] 15.8 µM | [3] 87.1 µM | [4] 87 µM | CYP2C9 (gene 1559) 50 µM | CYP2E1 (gene 1571) 91.6 µM | [6] 13.2 µM | [7] 22 µM | [8] 74.8 µM | [10] 87.2 µM | [11] 83.9 µM | [12] 96.5 µM
inactive: Caspase-3 (Homo sapiens) | [1] | CYP2C8 (gene 1558) | CYP4A11 (gene 1579) | [5] | [9] | CYP3A5 (gene 1577)

CC(C)=CCCC(C)CCO (stereo not drawn)
active: [2] 50 µM | [3] 11.7 µM
not listed: [13] | [14]
inactive: all other assays above

CC(C)=CCC/C(C)=C\CO
inactive: Caspase-3 (Homo sapiens) | [14] | [6] | [7] | [8] | [9] | [11]

CC(C)CC(C)(O)C#CC(C)(O)CC(C)C (stereo not drawn)
active: [3] 21.9 µM | [4] 29.5 µM | CYP2E1 (gene 1571) 64.7 µM | CYP4A11 (gene 1579) 50 µM | [5] 19.4 µM
not listed: [7] | [12] | [13] | [14]
inactive: all other assays above

Cc1ccc(N)cc1O
active: [2] 26.8 µM | CYP2E1 (gene 1571) 30.8 µM | [11] 23.1 µM | [12] 24.4 µM
not listed: [13] | [14]
inactive: all other assays above

Cc1ccc(C)c(O)c1
active: [2] 51.2 µM | [3] 51.2 µM
not listed: [13] | [14]
inactive: all other assays above

O=C(O)c1cccc(N(Cc2cccnc2)c2ccc(OC(F)F)c(OC(F)F)c2)c1
active: [1] 0.00316 µM | CYP2E1 (gene 1571) 5.18 µM | [5] 43.5 µM | [8] 50 µM | [11] 87 µM | [12] 4.48 µM
not listed: [13] | [14]
inactive: all other assays above

CCC(C)(C)C(=O)O[C@H]1C[C@@H](C)C=C2C=C[C@H](C)[C@H](CC[C@@H]3C[C@@H](O)CC(=O)O3)[C@H]21
inactive: Caspase-3 (Homo sapiens) | [6] | [7] | [8] | [9]
active: [11] 5.7 µM

NC(=O)NO
inactive: Caspase-3 (Homo sapiens) | [14] | [6] | [7] | [8] | [9] | [11]

O=c1n(CC2CO2)c(=O)n(CC2CO2)c(=O)n1CC1CO1 (stereo not drawn)
active: [5] 78.3 µM
not listed: [13] | [14]
inactive: all other assays above

CC(C)CCCCCCCOC(=O)CCCCC(=O)OCCCCCCCC(C)C
not listed: [13] | [14]
inactive: all other assays above

O=C1CCC(N2C(=O)c3ccccc3C2=O)C(=O)N1 (stereo not drawn)
not listed: [7] | [14]
inactive: all other assays above

On1ccccc1=S
not listed: [7] | [12] | [13] | [14]
inactive: all other assays above

Source: PubChem BioAssay (EPA / NIEHS)
